Screening results deposited in PubChem BioAssay by National Center for Advancing Translational Sciences (NCATS).
Hits are enriched below; roughly 3.6% of the tested compounds scored in any of these assays.
AmpC no deterg = AmpC beta-lactamase inhibition without detergent. P00811. AmpC nitrocefin hydrolysis, absorbance 480 nm, 0.0001% Triton. Potency, µM (highest dose often 57.1 µM), most hits filed as inhibitors. 330,000 compounds, 0.52% hits. AID 485341; note: nearly all actives have a fitted effect of over 20% in size
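20 mM phosphate pH 7.0 + 0.01% (detergent screen) or 0.0001% Triton X-100; 5.3 nM AmpC reagent; cpd preinc 15 min RT; nitrocefin (800 uM stock) to start; A480 q20 s × 4 min; Activity was normalised to no-enzyme and no-compound control wells.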
Giardia FBPA inh = blocks Giardia fructose-bisphosphate aldolase activity | 290,000 compounds, 0.71% hits | AID 2451 | A8B2U2 | Potency, µM (titrated, usually from 59.6 µM), hits mostly inhibitors | purified Giardia FBPA; note: nearly all actives have a fitted effect of over 55% in size
Target sequence (A8B2U2 whole entry, looked up): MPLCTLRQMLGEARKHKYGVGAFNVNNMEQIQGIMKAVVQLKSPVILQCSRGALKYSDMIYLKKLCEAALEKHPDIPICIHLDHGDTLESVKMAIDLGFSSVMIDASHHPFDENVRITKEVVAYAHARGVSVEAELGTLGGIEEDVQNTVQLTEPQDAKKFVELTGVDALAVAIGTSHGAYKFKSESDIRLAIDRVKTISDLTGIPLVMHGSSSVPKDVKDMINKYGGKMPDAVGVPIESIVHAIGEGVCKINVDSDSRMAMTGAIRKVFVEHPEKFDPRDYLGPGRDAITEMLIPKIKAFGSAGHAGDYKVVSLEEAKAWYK
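40 nM FBPA preincubated 10 min at RT with compound (up to 57.5 uM final), then substrate plus GAPDH/TPI/NAD/arsenate coupling and diaphorase/resazurin added. Fluorescence read after 20 min at RT, 525/598 nm.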
Sm TGR inh = S. mansoni TGR enzyme inhibition. 360,000 compounds, 3% hits. Q962Y6. purified TGR, DTNB reduction, TNB absorbance 405 nm. AID 485364. Potency, µM (top dose mostly 114 µM), most hits filed as inhibitors; note: nearly all actives have a fitted effect of over 60% in size
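First, TGR (20 nM dispensed) and NADPH were mixed with compound. Second, a 15 min room-temperature incubation followed. Third, further NADPH and then DTNB were added to start the reaction. Finally, TNB absorbance was monitored kinetically.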
AmpC detergent = inhibitors of E. coli AmpC beta-lactamase with detergent. P00811. AmpC hydrolysis of nitrocefin, absorbance 480 nm, 0.01% Triton. Potency, µM (doses to about 114 µM), hits mostly inhibitors. 370,000 compounds, 0.041% hits; note: nearly all actives have a fitted effect of over 25% in size
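20 mM phosphate pH 7.0 + 0.01% (detergent screen) or 0.0001% Triton X-100; 5.3 nM AmpC reagent; cpd preinc 15 min RT; nitrocefin (800 uM stock) to start; A480 q20 s × 4 min; Activity was normalised to no-enzyme and no-compound control wells.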
A number is an active result; 0 = inactive; ? = inconclusive; - = no result shown; [ ] = another dose, or the depositor's remark. Calls come from the whole dose curve; as a rule, active = well fitted curve in the direction sought with a large enough effect; inconclusive = small, poorly fitted or top-dose-only effect, or another doubt; inactive = no such curve, though single readings can be large; an effect the other way counts as inactive or inconclusive.

SMILES	AmpC no deterg	Giardia FBPA inh	Sm TGR inh	AmpC detergent
CN1C(=O)N(C)C(=O)C2(Cc3ccccc3N3CCCC32)C1=O (configuration not stated)	0	0	?	0
Cc1ccc(CN2CCNC(=O)C2CC(=O)NCC(F)(F)F)o1 (configuration not stated)	0	0	39.8µM	0
Cc1cc(C(=O)COC(=O)c2ccc([N+](=O)[O-])o2)c(C)n1CC1CCCO1 (configuration not stated)	0	?	35.5µM	0
CCc1cccc(C)c1NC(=O)C1CCN(c2nn3c(=O)cc(C)nc3s2)CC1	0	-	0	0
CN(C)C(=O)c1ccc(NC(=O)COc2ccc([N+](=O)[O-])cc2)cc1	0	0	0	0
N[C@@H](Cc1c[nH]c2ccccc12)C(=O)O	0	0	14.1µM	0
COc1ccccc1N(CC(=O)NC1CCCC1)C(=O)CCC(=O)Nc1ccccn1	0	0	0	0
Cc1ccc(N)cc1O	0	-	6.3µM	0
CC(C)(C)OC(=O)N1CCC(c2c(C(=O)NCc3ccco3)cnn2-c2ccccc2Cl)CC1	-	-	0	0
Cc1cc(C(=O)Nc2cc(S(C)(=O)=O)ccc2Cl)c(C)o1	0	-	-	-
CCOC(=O)C1CCCN(C(=O)Cn2sc3nc(C)cc(C)c3c2=O)C1 (configuration not stated)	14µM	0	?	45µM
COc1ccccc1CN1CC(C(=O)N(C)Cc2ccc(C)o2)CCC1=O (configuration not stated)	0	-	20µM	0
COc1ccc(OCC(=O)N2c3ccccc3CC2C)c([N+](=O)[O-])c1 (configuration not stated)	0	-	-	-
COc1ccc(NCc2ccc([N+](=O)[O-])s2)c(OC)c1	0	?	?	0
CCOC(=O)CC(=O)c1sc2c(c1N)c(=O)[nH]c(=O)n2-c1ccc(OC)cc1	0	0	0	0
CC1CCCC(C)N1C(=O)COC(=O)c1n[nH]c(=O)c2ccccc12 (configuration not stated)	0	-	0	0
Nc1cc(OC(=O)c2ccco2)nn1S(=O)(=O)c1ccc(F)cc1	0	0	32µM	0
CC(C)(C)C1=CC(=O)C(=O)C(C(C)(C)C)=C1	0	7.1µM	20µM	0
Cc1ccc(Cl)cc1NC1=C/C(=N\S(=O)(=O)c2cccs2)c2ccccc2C1=O	0	0.28µM	0	0
CCn1c(Cl)c(C=O)s/c1=N\S(=O)(=O)c1ccccc1	0	0	0.32µM	0
CCNC(=S)Nc1cccc(S(=O)(=O)NC2=NCCC2)c1	0	0	0	0
O=S(=O)(/C(=C/c1ccc(C(F)(F)F)cc1)c1nc2ccccc2[nH]1)c1ccccc1	0	0	18µM	0
COc1cc(/C=N/NC(=O)c2ccc(O)cc2)ccc1OCC(=O)N1CC(C)OC(C)C1 (configuration not stated)	0	0	0	0
COc1nc(NC(C)C)nc(N(C#N)CN2C(=O)c3ccccc3S2(=O)=O)n1	0	0	0	0
Oc1ccc(COCc2ccc(F)cc2)c2cccnc12	0	-	35.5µM	?
SMILES	AmpC no deterg	Giardia FBPA inh	Sm TGR inh	AmpC detergent
Cc1ccc(-c2ccc(CCC(=O)O)n2-c2cccc(C)c2C)cc1	-	-	22µM	0
Fc1ccc(C(NCCc2ccccc2)c2nnc(-c3ccccc3Cl)o2)cc1 (configuration not stated)	-	-	0	0
O=C(N/N=C/C=C\c1ccco1)c1cccs1	0	?	11µM	0
Cc1ccc(S(=O)(=O)N2CCN(C(=O)n3ccnc3)CC2)cc1	0	-	0	0
COc1ccc(C2C(C#N)=C(N)Oc3cc(C)[nH]c(=O)c32)cc1OC (configuration not stated)	0	0	0	0
O=C(O)Cc1ccc(C(=O)c2ccccc2)s1	0	0	0	0
CC(=O)Nc1c(C)ccc(S(N)(=O)=O)c1C	0	0	0	0
COc1cccc(-c2ccc(NC(=O)C3CCCN(Cc4cnn(C(C)C)c4)C3)cc2)c1 (configuration not stated)	0	0	0	0
COc1cc(NC(=O)Cn2nc(Cc3cccnc3)c3ccccc3c2=O)cc(OC)c1OC	0	0	0	0
CC(C)=NOc1nc(N2CCOCC2)nc(N2CCOCC2)n1	0	0	0	0
CCn1ccc2cc(S(=O)(=O)N3CCC(C(=O)NCCc4ccc(C)cc4)CC3)ccc21	-	-	0	0
Cc1c(C(=O)N/N=C/c2ccc(-c3ccccc3[N+](=O)[O-])o2)sc(N)c1C#N	0	?	0	0
COc1ccc(C(=O)NC(NC(=S)Nc2ccc(S(N)(=O)=O)cc2)C(Cl)(Cl)Cl)cc1 (configuration not stated)	8.91µM	0	0	0
C=CCN(CC(=O)Nc1cccnc1)S(=O)(=O)c1ccc(Cl)cc1	0	-	-	-
CN1C(=O)c2oc3ccccc3c(=O)c2C1c1ccncc1 (configuration not stated)	0	0	44.7µM	0
O=c1c2[nH]c3ccc(F)cc3c2ncn1CCN1CCOCC1	0	0	0	?
O=C(COC(=O)/C=C/c1ccc(Br)o1)NC1CCCCC1	0	-	13µM	0
Oc1c(Cl)cc(CN2CCOCC2)c2cccnc12	0	-	1.3µM	0
CCc1cccc(CC)c1NC(=O)CCS(=O)(=O)c1ccc(Br)cc1	-	-	0	0
CCOC(=O)c1c(C)[nH]c(C)c1S(=O)(=O)NCC(=O)Nc1cccc(Cl)c1	-	-	0	0
O=C(/C=C/c1ccco1)NC1CCCC1	0	0	4.5µM	0
NC(Cc1cc(O)c(O)cc1O)C(=O)O (configuration not stated)	7.08µM	0	15.8µM	50.1µM
CCCS(=O)(=O)c1ncc(Cl)c(C(=O)N(Cc2ccccc2)Cc2ccco2)n1	-	-	5µM	0
CCCCn1c(N)c(N(CCOC)C(=O)c2oc3ccc(OCC)cc3c2C)c(=O)[nH]c1=O	0	-	0	0
CCCOC(=O)/C(=C\c1ccc([N+](=O)[O-])o1)NC(=O)c1ccccc1	0	0	0	0
SMILES	AmpC no deterg	Giardia FBPA inh	Sm TGR inh	AmpC detergent
Cn1nc([N+](=O)[O-])c(C(C#N)c2ccccn2)c(Cl)c1=O (configuration not stated)	0	?	4.47µM	?
Oc1cccc(NC(=S)Nc2ccccc2)c1	0	0	16µM	0
CC(C)C[C@H](NC(=O)[C@H](CC(C)C)NC(=O)[C@H](Cc1ccccc1)NC(=O)[C@@H](N)CO)C(=O)N[C@@H](CCCNC(=N)N)C(=O)N[C@@H](CC(N)=O)C(=O)N1CCC[C@H]1C(=O)N[C@@H](CC(N)=O)C(=O)N[C@@H](CC(=O)O)C(=O)N[C@@H](CCCCN)C(=O)N[C@@H](Cc1ccc(O)cc1)C(=O)N[C@@H](CCC(=O)O)C(=O)N1CCC[C@H]1C(=O)N[C@@H](Cc1ccccc1)C(=O)O	-	0	-	-
O=C(NNS(=O)(=O)c1cccc(Cl)c1)c1cc(-c2ccc(F)cc2)nc2ccccc12	13µM	0	0	0
O=C1c2c([N+](=O)[O-])cc([N+](=O)[O-])cc2S(=O)N1Cc1ccccc1 (configuration not stated)	0	0	39.8µM	0
O=S(=O)(NCc1ccco1)c1ccc(Cl)cc1Cl	0	0	44.7µM	?
CCOc1ccc(N2C(=O)C3C4C=CC(CC4)C3C2=O)c([N+](=O)[O-])c1 (configuration not stated)	0	0	50µM	0
